This is part of a sample that, as a whole, favours compounds with a hit. Of some 79,000 tested, about 15% had one in any assay. Activity calls are given as the source filed them. Cut-off read from the data, not from the text of the source: active = growth inhibition above about 70%; inactive = the rest.
Experiments:
[1] = NCI Yeast Anticancer Drug Screen. Data for the rad52 strain (AID 147);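 note: 0% = growth of vehicle-treated control cultures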; conditions: S. cerevisiae rad52 mutant growth inhibition, stronger effect = higher value
Summary of the method: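 Measured: yeast growth inhibition. System: strain with a defined DNA damage repair alteration. Reference: vehicle-treated control cultures.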

[2] = NCI Yeast Anticancer Drug Screen. Data for the wt1 strain (AID 149);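 note: 0% = growth of vehicle-treated wt1 cultures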; conditions: S. cerevisiae wt1 strain (SPY 50644) growth inhibition, stronger effect = higher value
Summary of the method: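 Readout: yeast growth inhibition, normalised to vehicle controls, in the wt1 strain exposed to test compounds.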

[3] = NCI Yeast Anticancer Drug Screen. Data for the rad50EPP+ strain (AID 151);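 note: 0% = growth of vehicle-treated control cultures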; conditions: S. cerevisiae rad50 mutant strain, stronger effect = higher value
Summary of the method: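 One strain with a rad50 alteration (rad50EPP+) was compound-treated, its growth then compared to that of vehicle controls.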

[4] = NCI Yeast Anticancer Drug Screen. Data for the rad50 strain (AID 155);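 note: 0% = growth of vehicle-only cultures of the same strain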; conditions: S. cerevisiae rad50 strain growth inhibition, stronger effect = higher value
Summary of the method: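 Compounds were tested on a yeast strain with an engineered DNA damage repair alteration; the reported value is growth inhibition normalised to vehicle treatment.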

[5] = NCI Yeast Anticancer Drug Screen. Data for the mec2-1 strain (AID 157); conditions: S. cerevisiae mec2-1 strain, stronger effect = higher value
Summary of the method: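 Test agents were screened against the mec2-1 yeast strain, with defined DNA repair or cell cycle alteration. Growth was scored as inhibition against vehicle-only controls.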

[6] = NCI Yeast Anticancer Drug Screen. Data for the rad14 strain (AID 159);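 note: 0% = growth of vehicle-treated control cultures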; conditions: S. cerevisiae rad14 strain growth inhibition, stronger effect = higher value
Summary of the method: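 Compound-treated yeast with a defined DNA-repair lesion; growth inhibition normalised to vehicle-treated cultures.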

[7] = NCI Yeast Anticancer Drug Screen. Data for the sgs1 mgt1 strain (AID 161);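 note: 0% = growth of cultures given vehicle only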; conditions: S. cerevisiae sgs1 mgt1 strain, stronger effect = higher value
Summary of the method: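 Inhibition of yeast growth, normalised to vehicle-treated controls, is reported for a strain bearing genetic alterations in DNA damage repair.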

[8] = NCI Yeast Anticancer Drug Screen. Data for the CLN2oe strain (AID 163);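 note: 0% = growth of vehicle-only control cultures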; conditions: S. cerevisiae CLN2oe strain, stronger effect = higher value
Summary of the method: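 Here, growth inhibition in a cell-cycle-altered yeast strain after compound exposure was quantified against vehicle control growth.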

[9] = NCI Yeast Anticancer Drug Screen. Data for the cln2 rad14 strain (AID 165);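 note: 0% = growth equal to vehicle treated cultures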; conditions: S. cerevisiae cln2 rad14 strain, stronger effect = higher value
Summary of the method: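 Growth of compound-exposed yeast (cln2 rad14 genotype) measured and expressed as inhibition relative to vehicle.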

[10] = NCI Yeast Anticancer Drug Screen. Data for the bub3 strain (AID 167); conditions: S. cerevisiae bub3 mutant strain, stronger effect = higher value
Summary of the method: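 Growth of a checkpoint-deficient yeast mutant is measured after compound exposure. Values represent inhibition relative to vehicle.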

[11] = NCI Yeast Anticancer Drug Screen. Data for the wt2 strain (AID 169);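 note: 0% = growth of vehicle-treated yeast cultures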; conditions: S. cerevisiae wt2 strain growth inhibition, stronger effect = higher value
Summary of the method: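 Genetically defined yeast strains from a DNA-repair/cell-cycle panel were used. Compound-exposed yeast growth was measured, and the inhibition was calculated relative to vehicle treatment.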

[12] = NCI Yeast Anticancer Drug Screen. Data for the mlh1 strain (AID 171);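 note: 0% = growth of vehicle-treated control cultures of the same strain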; conditions: S. cerevisiae mlh1 strain growth inhibition, stronger effect = higher value
Summary of the method: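 Here the genetically defined yeast mutant is grown with each compound, and the extent to which its growth falls below that of vehicle-exposed cells is reported.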

[13] = NCI Yeast Anticancer Drug Screen. Data for the sgs1 strain (AID 173);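 note: 0% = growth of vehicle-only control cultures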; conditions: S. cerevisiae sgs1 mutant, stronger effect = higher value
Summary of the method: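 Relative growth inhibition, referenced to vehicle, was determined in a yeast strain with a defined alteration affecting DNA damage repair or cell cycle control after compound exposure.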

[14] = NCI Yeast Anticancer Drug Screen. Data for the mlh1 rad18 strain (AID 175); conditions: S. cerevisiae mlh1 rad18 strain growth inhibition, stronger effect = higher value
Summary of the method: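 In this whole-cell yeast screen, a strain with altered DNA damage repair is challenged with compound, and its growth is measured against matched vehicle-treated controls.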

[15] = NCI Yeast Anticancer Drug Screen. Data for the rad18 strain (AID 177); conditions: S. cerevisiae rad18 mutant growth inhibition, stronger effect = higher value
Summary of the method: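 Screen uses a yeast strain with a defined lesion in DNA damage repair; compound effect is read as loss of growth compared to untreated vehicle cultures.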

[16] = NCI Yeast Anticancer Drug Screen. Data for the mgt1 strain (AID 153); conditions: S. cerevisiae mgt1 mutant growth inhibition, stronger effect = higher value
Summary of the method: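 After exposure of the mgt1 yeast mutant to compound, growth was measured and reported as inhibition compared with vehicle controls.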

[17] = at 5.0 µM (retest, dose inferred, filed as 0.5)
[18] = at 50.0 µM (retest, dose inferred, filed as 5.0)

Measured: growth inhibition

CC(=O)N1C(=O)/C(=C\C(=O)c2ccc([N+](=O)[O-])cc2)c2ccccc21
active: [1]; at 33.0 µM 92% | [1]; at 100.0 µM 97% | [2]; at 33.0 µM 77% | [2]; at 100.0 µM 97% | [3]; at 33.0 µM 89% | [3]; at 100.0 µM 95% | [4]; at 33.0 µM 93% | [4]; [18] 98% | [4]; at 50.0 µM 85.5% | [4]; at 100.0 µM 95% | [5]; at 33.0 µM 91% | [5]; [18] 98% | [5]; at 50.0 µM 89.5% | [5]; at 100.0 µM 97% | [6]; at 33.0 µM 86% | [6]; at 100.0 µM 97% | [7]; [18] 98% | [7]; at 50.0 µM 88.8% | [8]; at 100.0 µM 96% | [9]; at 50.0 µM 84.5% | [10]; at 33.0 µM 95% | [10]; [18] 96% | [10]; at 50.0 µM 86.8% | [10]; at 100.0 µM 96% | [11]; at 11.0 µM 93% | [11]; at 33.0 µM 98% | [11]; at 100.0 µM 98% | [12]; at 33.0 µM 95% | [12]; at 100.0 µM 97% | [13]; at 33.0 µM 96% | [13]; at 100.0 µM 96% | [14]; [17] 72% | [14]; [18] 98% | [14]; at 50.0 µM 85.7% | [15]; at 33.0 µM 90% | [15]; at 100.0 µM 97%
inactive: [1]; at 1.2 µM -14% | [1]; at 3.7 µM 18% | [1]; at 11.0 µM 53% | [2]; at 1.2 µM -10% | [2]; at 3.7 µM -15% | [2]; at 11.0 µM 21% | [3]; at 1.2 µM -12% | [3]; at 3.7 µM 35% | [3]; at 11.0 µM 4% | [4]; at 1.2 µM 0% | [4]; at 3.7 µM -8% | [4]; [17] 41% | [4]; at 11.0 µM 34% | [5]; at 1.2 µM -10% | [5]; at 3.7 µM 13% | [5]; [17] 60% | [5]; at 11.0 µM 28% | [6]; at 1.2 µM -8% | [6]; at 3.7 µM 9% | [6]; at 11.0 µM 31% | [7]; [17] 46% | [8]; at 1.2 µM -31% | [8]; at 3.7 µM 4% | [8]; at 11.0 µM 28% | [8]; at 33.0 µM 51% | [9]; [17] 25% | [9]; [18] 66% | [10]; at 1.2 µM -33% | [10]; at 3.7 µM -11% | [10]; [17] 12% | [10]; at 11.0 µM 22% | [11]; at 1.2 µM 29% | [11]; at 3.7 µM 55% | [12]; at 1.2 µM -8% | [12]; at 3.7 µM 14% | [12]; at 11.0 µM 67% | [13]; at 1.2 µM -13% | [13]; at 3.7 µM 27% | [13]; at 11.0 µM 66% | [15]; at 1.2 µM 1% | [15]; at 3.7 µM 26% | [15]; at 11.0 µM 61%

N#C/C(=C/c1c(Cl)cccc1Cl)C(N)=O
active: [1]; at 100.0 µM 96% | [2]; at 100.0 µM 96% | [16]; at 100.0 µM 98% | [4]; at 50.0 µM 77.2% | [4]; at 100.0 µM 97% | [5]; at 50.0 µM 74.8% | [5]; at 100.0 µM 97% | [8]; at 100.0 µM 81% | [10]; [18] 96% | [10]; at 100.0 µM 97% | [12]; at 33.0 µM 71% | [12]; at 100.0 µM 97% | [13]; at 33.0 µM 74% | [13]; at 100.0 µM 98% | [14]; [18] 76% | [15]; at 33.0 µM 81% | [15]; at 100.0 µM 97%
inactive: [1]; at 1.2 µM 0% | [1]; at 3.7 µM 5% | [1]; at 11.0 µM 13% | [1]; at 33.0 µM 63% | [2]; at 1.2 µM 13% | [2]; at 3.7 µM 13% | [2]; at 11.0 µM 10% | [2]; at 33.0 µM 47% | [3]; at 1.2 µM -24% | [3]; at 3.7 µM -29% | [3]; at 11.0 µM -30% | [3]; at 33.0 µM -24% | [3]; at 100.0 µM 57% | [16]; at 1.2 µM -4% | [16]; at 3.7 µM -15% | [16]; at 11.0 µM 1% | [16]; at 33.0 µM 63% | [4]; at 1.2 µM -10% | [4]; at 3.7 µM 3% | [4]; [17] 47% | [4]; at 11.0 µM 3% | [4]; at 33.0 µM 69% | [5]; at 1.2 µM -26% | [5]; at 3.7 µM -8% | [5]; [17] 46% | [5]; at 11.0 µM -7% | [5]; at 33.0 µM 58% | [7]; [17] -1% | [8]; at 1.2 µM 9% | [8]; at 3.7 µM -2% | [8]; at 11.0 µM 3% | [8]; at 33.0 µM 18% | [9]; [17] 45% | [10]; at 1.2 µM -5% | [10]; at 3.7 µM 4% | [10]; [17] 37% | [10]; at 11.0 µM 14% | [10]; at 33.0 µM 65% | [12]; at 1.2 µM -16% | [12]; at 3.7 µM -15% | [12]; at 11.0 µM 0% | [13]; at 1.2 µM 15% | [13]; at 3.7 µM 9% | [13]; at 11.0 µM 21% | [14]; [17] 34% | [14]; at 50.0 µM 61.7% | [15]; at 1.2 µM -19% | [15]; at 3.7 µM -11% | [15]; at 11.0 µM 6%

Reference: PubChem BioAssay (NCI)
